From PubChem
Most compounds without a hit are left out; they make up all but 2.8% or so of the library.
MITF TRPM1 inh – inhibitors of MITF-dependent TRPM1 promoter reporter, primary screen, cell-based, SK-MEL-5, single point, luciferase; SK-MEL-5 TRPM1 promoter luciferase, 24 h; 330,000 compounds, 0.83% hits; inhibition, % at 12.5 µM;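 active = mean inhibition across replicates of 60% or more, whatever share of single replicates reaches that level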
CF NFkB block – inhibitors of PAF-induced NF-kB signaling, primary screen, cell-based, GFP fluorescence, uHTS; inhibition, % at 5 µM; KKLEB NF-kB-GFP reporter, GFP fluorescence overnight; 360,000 compounds, 0.86% hits; AID 588850, 2011;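 active = at least 50% inhibition at 5 µM, scaled per plate between neutral and stimulator controls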;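 note: PAF is a Pseudomonas aeruginosa culture filtrate used as stimulus; plate controls were PAF-stimulated DMSO wells for no effect and unstimulated DMSO wells for full effect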
Shn3 3UTR inh – reduction of Shn3 3'UTR firefly luciferase signal, primary screen, Schnurri-3 inhibitor project, cell-based, Clone20 osteoblasts, set 2; Clone20 osteoblast Shn3 3'UTR firefly luciferase, 24 h; inhibition, % at 12.5 µM; 360,000 compounds, 0.52% hits;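 active = mean inhibition of at least 75% with every replicate also reaching 75%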;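 note: 0% = median of neutral control wells and 100% = pilot-screen positive control compound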
Peg3 prom inh-1 – Peg3 promoter-driven luciferase inhibitors, primary screen, cell-based, HeLa, luciferase luminescence; HeLa PEG-Prom luciferase reporter, overnight; 360,000 compounds, 1.7% hits; inhibition, % at 20 µM;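 active = inhibition of at least 50% at 20 µM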
KKLEB tox – cytotoxicity in KKLEB CF airway cells, primary screen, cytotoxicity control for CF NF-kB inhibitor project, cell-based, uHTS, fluorescence assay plates; KKLEB CF airway cells viability, ATPlite luminescence, overnight; stronger effect = lower value; cells stimulated with P. aeruginosa culture filtrate; AID 602141, 2011; 360,000 compounds, 0.36% hits; activity change (cytotoxicity), % at 5 µM;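 active = corrected activity change at or below -50% at 5 µM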
HIF-2a inh – HIF-2a reporter inhibitors, primary screen, luminescence, 786-0 RCC cells | inhibition, % at 18.8 µM | 360,000 compounds, 0.72% hits | 786-0 RCC cells HIF-2a reporter, luciferase luminescence, overnight;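 active = inhibition of the luminescence signal of 40% or more relative to plate controls, in a single-dose primary screen at 18.75 µM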
Peg3 prom inh-2 – Peg3 promoter reporter inhibitors, retest, confirmation, cell-based, HeLa, luciferase reporter, single concentration; shares compounds with Peg3 prom inh-1; HeLa PEG-Prom luciferase reporter, luminescence, overnight; inhibition, % at 20 µM; 1,300 compounds, 84% hits; AID 602417, 2012;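 active = at 20 µM dose, 40% or more inhibition averaged across four replicates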
CF NFkB inh conf – inhibitors of PAF-induced NF-kB signaling, retest, confirmation, cell-based, GFP fluorescence, single concentration; shares compounds with CF NFkB block; KKLEB CF airway cells, overnight; inhibition, % at 5 µM; 1,300 compounds, 64% hits; AID 602472, 2012; in the data active = inhibition above about 40%;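 note: stimulus PAF is a Pseudomonas aeruginosa filtrate and not platelet activating factor; plate controls were DMSO wells with stimulus for no effect and unstimulated DMSO wells for full effect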
HIF-2a inh conf – HIF-2a reporter inhibitor retest, confirmation, luminescence, 786-0 RCC cells; shares compounds with HIF-2a inh; HIF-2a luciferase reporter luminescence, overnight; inhibition, % at 18.8 µM; 1,800 compounds, 56% hits;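 active = mean inhibition across four replicates of at least 40 percent at the single tested concentration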
HIF-1a cs – HIF-1a luciferase reporter signal reduction – MiaPaCa-2 cells, single concentration, counter-screen for HIF-2a inhibitor project, confirmation; MiaPaCa-2 HIF-1a luciferase reporter, desferoxamine, overnight; inhibition, % at 18.8 µM; shares compounds with HIF-2a inh; 1,800 compounds, 72% hits; AID 651589, 2012;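 active = mean inhibition of the reporter signal across four replicates at the single tested dose of 50% or more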
Active calls of the source: *; ? = inconclusive; / = no result given.

SMILES	MITF TRPM1 inh	CF NFkB block	Shn3 3UTR inh	Peg3 prom inh-1	KKLEB tox	HIF-2a inh	Peg3 prom inh-2	CF NFkB inh conf	others
COc1cc(/C=C2\CC/C(=C\c3cc(OC)c(OC)c(OC)c3)C2=O)cc(OC)c1OC	21	-30	24	-11	-4	20	/	/
Cc1ccc(C(=O)CN2C(=O)c3ccccc3S2(=O)=O)cc1	69*	-8	55	81*	3	87*	79*	/	HIF-2a inh conf=87*;HIF-1a cs=82*
CC1=C([N+](=O)[O-])C(c2ccc3c(c2)OCO3)N(C)C(=O)N1C (stereo not given)	-9	6	-30	10	3	23	/	/
FC(F)(F)c1ccccc1Cc1c(-c2ccccc2)nc2ccc(Cl)cn12	/	7	-13	-70	-14	-158	/	/
O=C(NC1=NCCS1)C1COc2ccccc2O1 (stereo not given)	80*	5	80	106*	-14	83*	82*	/	HIF-2a inh conf=90*;HIF-1a cs=85*
Cc1ccc2nc(NC(=O)CSCC(=O)OCC(=O)c3ccccc3)sc2c1	53	-5	31	53*	4	71*	71*	/	HIF-2a inh conf=75*;HIF-1a cs=74*
CCN(CC)c1ccc(NC(=O)Cn2c(C(C)NC(=O)c3ccccc3)nc3ccccc32)cc1 (stereo not given)	6	-2	7	78*	-5	-3	10	/
O=C(Nc1nnc(SCc2ccc(F)cc2)s1)c1cccnc1Cl	-5	6	7	-13	-3	-8	/	/
COC(=O)c1cscc1S(=O)(=O)Cc1ccccc1	-8	5	5	0	2	0	/	/
CCOc1ccc(-n2cc(-c3ccccc3)c3c(N4CCOCC4)ncnc32)cc1	11	91*	79	51*	-20	18	60*	95*
Cc1cccc(C(C#N)c2nc3ccccc3nc2C(F)(F)F)c1 (stereo not given)	-5	13	8	21	-8	9	/	/
O=C(COC(=O)COc1ccc2c(c1)CCC2)Nc1ccccc1C(F)(F)F	-4	-4	-7	0	-4	1	/	/
COC(=O)C1(C(=O)OC)C[C@H](/C=C/c2ccccc2)N(Cc2ccccc2OC)[C@@H]1c1ccccc1	/	/	/	/	/	1	/	/
O=C(O)c1ccc(Nc2nc3c(s2)CCCC3)cc1	64*	-1	28	67*	-1	46*	54*	/	HIF-2a inh conf=64*;HIF-1a cs=52*
Oc1ccccc1N1CCN(c2ncnc3scc(-c4ccc(F)cc4)c23)CC1	7	34	18	49	9	23	/	/
CC(C)=NOCC(=O)Nn1c(COc2ccccc2)nc2ccccc2c1=O	0	16	6	14	4	1	/	/
O=C(Cn1ncc(Cl)c(Cl)c1=O)N1CCc2ccccc21	99*	103*	55	108*	-88*	94*	99*	/	HIF-2a inh conf=98*;HIF-1a cs=106*
FC(F)(F)c1cc(-c2ccco2)nc(-n2cnc3ccccc32)n1	6	7	-21	11	0	-22	/	/
COc1ccccc1CCNC(=O)C1CCN(c2nnc(C)c3c(C)n(-c4ccc(C)cc4)nc23)CC1	77*	-20	32	89*	-35	40*	78*	/	HIF-2a inh conf=27;HIF-1a cs=82*
O=C(Nc1ccc(Cc2ccncc2)cc1)c1ccc([N+](=O)[O-])o1	45	45	98*	103*	-4	53*	95*	/	HIF-2a inh conf=27;HIF-1a cs=102*
NC1(C#Cc2ccc3c(=O)c4ccccc4sc3c2)CCCCC1	-41	0	-31	-105	-11	-71	/	/
C/C(=N\NC(=O)c1n[nH]c2c1CCC2)c1cccs1	65*	15	72	94*	-25	72*	72*	/	HIF-2a inh conf=83*;HIF-1a cs=50
O=c1c2ccccc2sc2ccc(C#CC3(O)CCCCC3)cc12	93*	-25	89*	79*	-85*	87*	92*	/	HIF-2a inh conf=94*;HIF-1a cs=104*
COc1ccc(CCNC(=O)CNCC2CCCCC2)cc1OC	-9	-6	8	0	4	10	/	/
CCOc1cc(/C=N/N=C(N)N)ccc1OCc1ccc(Cl)cc1	90*	6	95*	99*	-24	97*	97*	/	HIF-2a inh conf=-11;HIF-1a cs=107*
SMILES	MITF TRPM1 inh	CF NFkB block	Shn3 3UTR inh	Peg3 prom inh-1	KKLEB tox	HIF-2a inh	Peg3 prom inh-2	CF NFkB inh conf	others
O=C(O)c1ccc(N/N=C/c2ccc(C(F)(F)F)cc2)cc1	68*	6	21	66*	-2	45*	52*	/	HIF-2a inh conf=68*;HIF-1a cs=33
O=C(Cn1ncc(Cl)c(Cl)c1=O)N1CCN(Cc2ccccc2)CC1	98*	88*	61	103*	-68*	96*	95*	/	HIF-2a inh conf=61*;HIF-1a cs=106*
Cc1cc(C(=O)COC(=O)c2ccccc2Br)c(C)n1CC1CCCO1 (stereo not given)	76*	15	?	54*	-32	55*	78*	/	HIF-2a inh conf=68*;HIF-1a cs=90*
O=C(COC(=O)/C=C/c1ccc(Cl)c(Cl)c1)NC1CCCC1	-1	-35	7	14	-5	6	/	/
O=C1COc2ccc(C(=O)CSc3nc4ccccc4c(=O)n3-c3ccc(Cl)c(Cl)c3)cc2N1	35	55*	4	76*	-48	9	33	-2
NCCCNc1nc(N)c([N+](=O)[O-])c(NC2CCCCC2)n1	74*	42	75	67*	-11	48*	80*	/	HIF-2a inh conf=18;HIF-1a cs=99*
